SMN2 splice up – SMN2 splice variant enhancement; Potency, µM (highest dose often 46.1 µM), inactives show at the top dose activity change, positive = activation, most hits filed as activators; AID 1458; HEK293 SMN2-luciferase splicing reporter, luminescence, 30-36 h; 210,000 compounds, 2.8% hits; note: % of control where 0% means no effect; nearly all actives have a fitted effect of over 55% in size
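HEK293 cells carry an SMN2 […]–luciferase reporter in which exon 7 inclusion puts luciferase in frame. Cells were plated 10-12 h before compound addition, then incubated 30-36 h at 37C. ONE-Glo luminescence was read; sodium butyrate at 4.5 mM final served as control.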
ELG1 genotox – inducers of genotoxicity in HEK293T ELG1-luciferase cells | HEK293T ELG1-luciferase reporter, luminescence, 16 h | 330,000 compounds, 1.3% hits | Potency, µM (series often up to 46 µM), inactives show top-dose activity change, positive = activation, actives largely listed as activators; note: % of control where 0% means no effect; nearly all actives have a fitted effect of over 60% in size
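Cells (2,000/well) expressing the ELG1-luciferase fusion are dosed by pin tool and kept 16 hr at 37 °C, 5% CO2. Signal comes from ONE-Glo luciferase reagent after 30 min at room temperature.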
NPC1 promoter act – NPC1 promoter activation; Huh7 NPC1 promoter luciferase reporter, 24 h; Potency, µM (titrated, usually from 9.22 µM), for the others: at the highest dose activation, hits mostly activators; 320,000 compounds, 2.4% hits; AID 485313; note: % of control where 0% means no effect; nearly all actives have a fitted effect of over 60% in size
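Luciferase expression driven by the NPC1 promoter was measured in stably transfected Huh7 cells after a 24 h compound incubation, using a luciferase reagent and a luminescence read.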
FLuc modulator – firefly luciferase modulation, counter-screen for miR-21 project. purified FLuc, Km substrates, luminescence inhibition. Potency, µM (top dose mostly 57.5 µM), for inactives: at the top dose activity change, negative = inhibition, actives largely listed as inhibitors. 360,000 compounds, 6.9% hits;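 note: plate controls were vehicle for no effect and reference inhibitor for full effect; nearly all actives have a fitted effect of over 55% in size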
Target sequence (P08659 whole entry, looked up): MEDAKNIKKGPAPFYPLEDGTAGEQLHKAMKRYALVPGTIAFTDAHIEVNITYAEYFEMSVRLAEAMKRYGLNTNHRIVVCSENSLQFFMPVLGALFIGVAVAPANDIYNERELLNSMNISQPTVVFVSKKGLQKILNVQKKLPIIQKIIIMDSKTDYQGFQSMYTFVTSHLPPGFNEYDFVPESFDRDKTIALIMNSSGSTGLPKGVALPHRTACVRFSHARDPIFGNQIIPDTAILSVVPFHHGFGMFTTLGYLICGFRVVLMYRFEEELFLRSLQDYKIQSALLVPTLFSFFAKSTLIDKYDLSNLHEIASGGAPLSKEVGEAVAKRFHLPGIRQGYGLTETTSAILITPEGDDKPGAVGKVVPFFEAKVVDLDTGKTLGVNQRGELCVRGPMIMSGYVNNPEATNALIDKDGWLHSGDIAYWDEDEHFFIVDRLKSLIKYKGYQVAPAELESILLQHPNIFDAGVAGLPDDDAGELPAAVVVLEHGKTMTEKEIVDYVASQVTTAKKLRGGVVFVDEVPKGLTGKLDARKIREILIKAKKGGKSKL
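Biochemical qHTS of compounds, final roughly 60 µM downward over six points, against 10 nM purified firefly luciferase using Km concentrations of substrates (10 uM D-luciferin, 10 uM ATP) in Tris acetate pH 7.5 buffer; luminescence output.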
Rab9 prom act – activates the Rab9 promoter; Huh7 Rab9 promoter-luciferase reporter, luminescence, 24 h; Potency, µM (top dose mostly 9.22 µM), inactives show top-dose activation, negative = inhibition, actives largely listed as activators; 320,000 compounds, 2.8% hits; AID 485297; note: % of control where 0% means no effect; nearly all actives have a fitted effect of over 60% in size
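Promoter activation is measured as luciferase luminescence in Huh7 cells stably transfected with a Rab9 promoter–luciferase construct, following 24 h compound exposure at 37 °C and 10 min reagent incubation at ambient temperature.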
* hit, by the source's call; ? = inconclusive; / = no result given; [ ] = remark or other dose. Sampled rows, rich in hits. Any-hit rate of the full collection: about 7.4%. Calls come from the whole dose curve; as a rule, active = well fitted curve in the direction sought with a large enough effect; inconclusive = small, poorly fitted or top-dose-only effect, or another doubt; inactive = no such curve, though single readings can be large; an effect the other way counts as inactive or inconclusive. Potency is the fitted concentration of half-maximal effect.

SMILES	SMN2 splice up	ELG1 genotox	NPC1 promoter act	FLuc modulator	Rab9 prom act
COc1cccc(C(=O)n2c(SC)nc3cc4c(cc32)OCCO4)c1	12.4%	13.2%	17.5%	13.5µM*	21.4%
Cc1cccc(-n2cc(CN3CCN(Cc4nccn4C)CC3)c(-c3cccc(F)c3)n2)c1	/	-0.6%	3.1%	26.9µM*	8.0%
CC(C)(C)c1ccc(NC(=O)COC(=O)c2ccc3ncsc3c2)cc1	/	-0.1%	7.0%[1.84 µM]	-16.6%	20.5%
COc1ccc(NC(=O)c2ccco2)c([N+](=O)[O-])c1	35.5µM*	?	?	21.3µM*	2.51µM*
CCOc1ccc(/C=N/Nc2nc(C)cs2)c(O)c1	/	16.2%	1.58µM*	3.79µM*	1.78µM*
CCc1ccc(-c2ccc(SCC(=O)NCC3CCCO3)nn2)cc1 (stereo not drawn)	14.1µM*	8.6%	?	3.38µM*	?
c1cncc(Nc2nc(-c3cccs3)cs2)c1	11.2µM*	9.2µM*	?	19µM*	3.16µM*
Cc1c(N=C2N=C(NC(=O)c3ccc(F)cc3)c3ccccc32)c(=O)n(-c2ccccc2)n1C	-14.6%	-22.8%	-5.3%	-4.2%	-5.1%
Cc1ccc(/C=N/Nc2ncnc3nc[nH]c23)cc1	/	?	2.82µM*	9.53µM*	1.58µM*
CC(C)(C)C(=O)Nc1ccc(NC(=O)c2ccco2)nc1	/	?	-34.4%	0.169µM*	-39.4%
COc1ccc2cc3cc(C(=O)NC(C)C)oc3nc2c1	/	?	?	16.9µM*	2µM*
O=C1NC(=O)/C(=C\c2ccc(OCc3cnc(Cl)s3)cc2)S1	14.6%	6.2%	17.0%	?	-2.8%
COC(=O)Cn1ncc(N(C)Cc2ccccc2)c(Cl)c1=O	/	?	2.51µM*	12µM*	?
COc1ccc(Cn2c(CO)cnc2SCc2ccc(C)cc2)cc1	/	/	/	16.9µM*	/
CC1=NN(c2nc3ccccc3[nH]2)C(=O)C1Cc1ccccc1 (stereo not drawn)	/	26.3%	-28.6%	?	-48.5%
COC(=O)c1ccccc1NC(=O)c1ccc(-c2ccccc2F)o1	5.01µM*	?	3.16µM*	3.4%	?
CC(=O)Nc1cc(N=Cc2ccc(O)cc2O)c(Cl)cc1Cl	2.9%	0.1%	-1.4%	-0.6%	-0.7%
O=C(CCC1CCCN(C(=O)c2ccc3[nH]ccc3c2)C1)N1CCN(c2ccccn2)CC1 (stereo not drawn)	/	-10.8%	-6.7%	5.2%	-15.7%
Cc1ccc(CNC(=O)CCCn2c(=O)c3ccccc3n(Cc3ccccc3C)c2=O)cc1	-5.6%	/	/	1.9%	/
CCC/C=C(\CCC)C(NS(=O)(=O)c1ccc(C(F)(F)F)cc1)c1ccc(C(=O)OC)cc1 (stereo not drawn)	-14.6%	/	/	/	/
COc1ccc(/C=N/c2c(-c3ccc(OC)cc3)nc3n2CCS3)cc1	9.3%	1.6%	-4.4%	1.9µM*	18.3%
Cc1ccc(/C=C/C(=O)Nn2cnnc2)cc1	-6.3%	8.8%	-4.6%	5.36µM*	-8.7%
CCCc1ccc(S(=O)(=O)N2CCC(c3nnc(-c4cccc(C)c4)o3)CC2)cc1	-30.0%	/	/	-18.6%	/
Cc1nnc(N/N=C/c2ccc(Br)cc2)n1N	/	2.8%	11.6%	-16.8%	1.0%
Nc1nc(NC(=O)c2ccc(Cl)cc2)nn1-c1ccccc1	16.6%	-2.9%	7.6%	19µM*	10.1%
SMILES	SMN2 splice up	ELG1 genotox	NPC1 promoter act	FLuc modulator	Rab9 prom act
c1ccc(CCSc2ncnc3nc[nH]c23)cc1	-6.7%	6.8%	?	15.1µM*	?
O=C(CSc1ncccn1)c1ccccc1Br	12.6µM*	17.0%	1.3%	?	2.7%
Cc1cc(O)c(C(=O)/C=C/c2ccc(C(C)C)cc2)c(=O)o1	/	?	?	3.38µM*	2.82µM*
CCOCCCn1c(SCC(=O)OCC)nc2c(sc3ccccc32)c1=O	/	/	/	-4.1%	/
Cc1nc2ccc(C(=O)N/N=C/c3cc([N+](=O)[O-])ccc3O)cc2[nH]1	8.1%	3.3%	0.2%	-11.0%	1.5%
Cc1cc(/C=C(\C#N)C(=O)Nc2ccccc2)c(C)n1-c1ccc(C(=O)O)cc1	/	-3.5%	2.7%	-5.5%	-0.2%
CC(C)n1cc(CN2CCC(Oc3ccc(C(=O)N4CCCC4)cc3)CC2)cn1	/	0.0%	0.3%	-0.7%	-3.7%
COc1ccc(S(=O)(=O)Nc2ccc3oc4c(c3c2)C(=O)CC(C)(C)C4)cc1	-39.8%	/	/	2.2%	/
COC(=O)c1c(C)[nH]c(/C=N/Nc2ccccc2)c1C	/	?	0.5%	10.7µM*	12.9%
O=C(CSc1nc2c([nH]c3ccccc32)c(=O)n1-c1ccc(Cl)cc1)NC1CCCCC1	/	/	/	-0.7%	/
CCC(=O)Nc1cccc(NC(=O)c2ccc3c(c2)OCO3)c1	?	7.2%	17.3%	15.1µM*	28.6%
O=C(Nc1ccccc1)C1=C[C@@H](C2CC2)C[C@@H](OCc2ccc(CO)cc2)O1	/	9.8%	11.0%	10.7µM*	18.0%
COc1cc(C2N=C(c3ccccc3)NO2)cc(Br)c1O (stereo not drawn)	10.1%	9.3%	14.7%	?	8.3%
O=C(C[N+]12CN3CN(CN(C3)C1)C2)c1ccc(-c2ccccc2)cc1	-6.0%[9.22 µM]	/	/	/	/
CCOC(=O)c1ccc(NC(=O)Nc2ccc(Cl)cn2)cc1	-1.4%	-0.3%	3.5%	-0.7%	1.4%
CCCOc1ccc(/C=N/NC(=O)c2c(-c3ccccc3)noc2C)cc1OC	/	-5.3%	-3.4%	0.4%	4.9%
CC(=O)c1cccc(NC(=O)/C=C/c2ccc([N+](=O)[O-])s2)c1	-81.8%	2.91µM*	-34.5%	-2.2%	-36.2%
Cc1ccc(OCC(=O)Nc2cc(S(=O)(=O)N3CCCCC3)ccc2C)c([N+](=O)[O-])n1	-14.0%	-1.2%	-5.4%	6.8%	-3.9%
CCOc1ccc(NC(=O)CC2C(=O)N(c3cccc(C)c3)C(=O)N2Cc2ccco2)cc1 (stereo not drawn)	/	/	/	3.7%	/
CCOc1ccc(NC(=O)CN2C(=O)COc3ccc(S(=O)(=O)NC4CCCC4)cc32)cc1	/	/	/	-12.4%	/
CC12CC(NC(=O)N1c1cccc(C(=O)N3CCCCC3)c1)c1ccccc1O2 (stereo not drawn)	/	6.6%	1.1%	2.1%	-0.8%
Cn1c(/N=C/c2cc(Cl)ccc2O)nc2ccccc21	-0.7%	0.4%	-3.8%	4.6%	-1.7%
COc1cc(/C=N/Nc2nc3ccccc3[nH]2)ccc1O	62.9%	?	4.0%	4.78µM*	2.6%
CC1(C)CC(=O)C(N=Nc2c(Cl)cc(Cl)cc2Cl)=C(O)C1	-10.6%	13.6%	9.0%	?	-1.1%
CCOC(=O)C1(Cc2ccccc2Cl)CCN(C(=O)c2cnccn2)CC1	/	?	?	15.1µM*	2.82µM*
CC(C)C(=O)Nc1ccc(C(=O)Nc2nnc(C(C)C)s2)cc1	/	12.1%	23.3%	?	?
O=C(Nc1ccccn1)c1ccc(COc2ccccc2Cl)o1	14.5%	?	0.1%	16.9µM*	25.8%
O=C1C(C=Nc2ccc(F)cc2)=C(O)c2ccccc21	/	?	0.355µM*	0.269µM*	0.794µM*

Screening results deposited in PubChem by National Center for Advancing Translational Sciences (NCATS).
